Results on eight molecules are retold here after PubChem BioAssay (NCI).

What all share (assay): NCI-60 one-dose screen, 48 h (100 = growth as untreated, 0 = no growth, -100 = all killed)
Common to all, as to conditions: 10 µM unless noted

Assay [1] deals with NCI-H226 lung.
Assay [2] concerns NCI-H322M lung.
Assay [3] has as its system HOP-62 NSCLC.
The test system of assay [4] is NCI-H460 lung.
Assay [5] has as its system HOP-92 NSCLC.
The test system of assay [6] is NCI-H522 lung.
Assay [7] concerns A549/ATCC NSCLC.
Assay [8] has as its system 786-0 renal.
Assay [9] deals with DU-145 prostate.
Assay [10] deals with K-562 leukemia.
Assay [11] deals with MALME-3M melanoma.
Assay [12] concerns MDA-MB-231 breast.
Assay [13] deals with RXF 393 renal.
Assay [14] has as its system SF-268 CNS.
Assay [15] concerns SF-295 CNS.
For assay [16], the system named is SF-539 CNS.
In assay [17] the test system is UACC-257 melanoma.
Assay [18] concerns M14 melanoma.
The subject of assay [19] is HCT-15 colon.
Assay [20] has as its system COLO 205 colon.

About 83,000 compounds went through this panel and 20% of them were active in at least one assay; those are over-represented in the sample as a whole.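 Cell lines were cultured in 96-well plates, exposed to a single compound concentration, and assessed for percent growth 48 hours later.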 A number with no mark means an inactive call. Active and inactive are the calls of the source. How the source made its calls: active means growth percent below 10; inactive means the rest.

On to `CC(C)(O)c1cncc(-c2ccc3ncnc(N4CCc5cc(F)c(Cl)cc54)c3c2)c1`, for which the growth was 23.7% in [1]; -0.361% (active) in [2]; 30.2% in assay [3]; 17.2% in assay [4]; -6.69% (active) in [5]; 18.5% in [6]. Moreover, the growth is 15.8% in [7]; 11.7% in assay [8]; 14.4% in [9]; 33.6% in [10]; 16.1% in assay [11]; 30.3% in assay [12]. Further, the growth is -17% (active) in [13]; 26.1% in [14]; 7.56% (active) in [15]; 4.86% (active) in [16]; 42.8% in [17]; 32.2% in assay [18]. Also, the growth in [19] was 14.1%.
`Cc1ccc(C(=O)Nc2cccc(C(F)(F)F)c2)cc1Nc1nc(-c2cnccn2)nc2c1cnn2C`: the growth is 71.6% in assay [1]; 73% in [2]; 46.6% in assay [3]; 69.9% in assay [4]; 35.3% in assay [5]; 73.2% in assay [6]. Moreover, the growth in assay [7] is 70.8%; in assay [8], 74%; in assay [20], 20.4%; in assay [9], 96.6%; in assay [10] it was 3.86% (active); in [11], -15.3% (active). In addition, the growth in [12] was 25.3%; in [13], 78%; in [14] it was 81.8%; in assay [15], 79%; in assay [16], 60.6%; in [17] it was 26.1%. The growth in assay [18] was 15.7%; in assay [19], 81.3%.
`O=C1c2c(c3c4cccnc4[nH]c3c3ccc4ccccc4c23)C(=O)N1CCO`: the growth in assay [1] was 80.7%; in assay [2] it was 95%; in assay [3], 64.5%; in assay [4], 17.6%; in [5], 129%; in [6], 52.8%. Moreover, the growth in assay [7] is 78.3%; in [8], 84%; in [9], 87.2%; in assay [10], 51.4%; in [11], 114%; in [12], 78.8%. Further, the growth in [13] was 101%; in assay [14], 78.4%; in assay [15], 50.9%; in assay [16], 78.7%; in assay [17], 92.7%; in assay [18], 86.1%. In addition, the growth in assay [19] was 72.1%.
Regarding `COc1ccc(-c2cc(C(=O)N=Nc3c(O)[nH]c4ccccc34)c3ccccc3n2)cc1OC`, the growth is 86.2% in assay [1]; 89.7% in assay [2]; 93.2% in assay [3]; 99% in [4]; 89.5% in [5]; 90.2% in [6]. Further, the growth is 95.7% in assay [7]; 104% in assay [8]; 98.3% in [20]; 104% in assay [9]; 106% in [10]; 95.6% in assay [11]. The growth was 91.5% in assay [12]; 101% in assay [13]; 100% in assay [14]; 95.7% in assay [15]; 95.6% in assay [16]; 98.2% in [17]. In addition, the growth in assay [18] was 95.6%; in [19], 96.9%.
`Cc1cccc2sc(/N=C(\N)C(Br)Br)nc12`: the growth was 42.8% in [1]; 48.8% in assay [2]; 67% in assay [3]; 1.4% (active) in [4]; 47.6% in [5]; -76% (active) in [6]. Besides, the growth in assay [7] is 37.4%; in assay [8], 31.6%; in assay [20], 27%; in assay [9], 4.67% (active); in [10] it was 4.43% (active); in assay [11], -53.6% (active). The growth was 6.18% (active) in assay [12]; -22.5% (active) in assay [13]; 72.4% in assay [14]; 29% in assay [15]; 8.75% (active) in assay [16]; 67.8% in assay [17]. For the same molecule, the results for the growth in [18] and in [19] were 32.6% and -36.5% (active), respectively.
For the molecule `O=C(NNc1nc2cc(F)ccc2n2c(CN3CC4(COC4)C3)ccc12)c1cnccn1`, the growth was 7.31% (active) in assay [1]; 22.7% in assay [2]; 23% in [3]; -7.69% (active) in assay [4]; 45.2% in [5]; 2.26% (active) in assay [6]. The growth was 13.2% in assay [7]; -6.84% (active) in assay [8]; 24.8% in assay [9]; 13.4% in assay [10]; 19.5% in assay [11]; 30.6% in [12]. The growth in assay [13] was 39.2%; in assay [14] it was 22.8%; in [15], 14.3%; in assay [16], 3.55% (active); in assay [17] it was -8.36% (active); in assay [18], -26.4% (active). In addition, the growth in assay [19] is 33.1%.
Regarding `COc1ccc(-c2nc3ccc(-c4nnc(SCC(=O)Nc5ccc(C(C)=O)cc5)o4)cc3[nH]2)cc1`, the growth in assay [1] was 100%; in assay [2] it was 110%; in assay [3] it was 113%; in assay [4] it was 103%; in assay [5] it was 114%; in [6], 103%. Further, the growth is 112% in assay [7]; 105% in assay [8]; 110% in assay [9]; 85.6% in assay [10]; 87.8% in assay [11]; 94.7% in [12]. The growth was 122% in assay [13]; 104% in assay [14]; 97.5% in assay [15]; 81.6% in assay [16]; 124% in assay [17]; 91.9% in assay [18]. Besides, in assay [19], the growth is 100%.
Take `C=CCn1c(SCC(=O)c2ccc(Br)cc2)nnc1-c1c[nH]c2ccccc12`: the growth in [1] is 90.1%; in assay [2] it was 99.5%; in assay [3], 103%; in assay [4], 106%; in assay [5], 91.4%; in [6], 96.3%. Moreover, the growth was 103% in assay [7]; 98.6% in assay [8]; 108% in [20]; 106% in assay [9]; 85.5% in assay [10]; 90.7% in assay [11]. Also, the growth in assay [12] was 96.9%; in assay [13] it was 113%; in assay [14], 102%; in assay [15], 93.2%; in assay [16], 91.8%; in assay [17], 108%. In addition, the growth in assay [18] is 97.4%; in assay [19], 99%.
